Experimental data taken from PubChem BioAssay (NCI).
Compounds without any hit were thinned out: in the full panel of roughly 79,000, 15% have a hit. Calls of active or inactive are those of the source. Cut-off read from the data, not from the text of the source: active = growth inhibition above about 70%; inactive = the rest.

Test: NCI Yeast Anticancer Drug Screen. Data for the mgt1 strain (AID 153)
Settings: S. cerevisiae mgt1 mutant growth inhibition; at 33.0 µM; stronger effect = higher value
Outline: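 mgt1 strain exposed; growth vs vehicle control recorded as inhibition.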
For `O=C1/C(=C/c2ccccc2)CCCC1CN1CCCCC1` (stereo not drawn), the growth inhibition was 85% (active).
For `C#CCN(Cc1ccc2nc(N)[nH]c(=O)c2c1)c1ccc(C(=O)NC(CCC(=O)O)C(=O)O)cc1` (stereo not drawn), the growth inhibition was 17% (inactive).
In the case of `CCOC1(c2cccc([N+](=O)[O-])c2)c2ccccc2Oc2ccccc21`, the growth inhibition is reported as 15% (inactive).
In the case of `O=C(O)CNC(=S)Nc1ccccc1`, the growth inhibition is reported as 77% (active).
In the case of `N/C(=N/N=C/c1cc(Br)cc(Br)c1O)NO`, the growth inhibition is reported as 95% (active).
With `C[Si](C)(C)/C=C/CCNC(C#N)c1ccccc1` (stereo not drawn) the growth inhibition was 22% (inactive).
With `CCCCCCCCCCCCCCCCOP(=O)(O)OCC(N)C(=O)O` (stereo not drawn) the growth inhibition was 97% (active).
For `CC1=C(C(=O)NCc2ccccc2)C(c2ccccc2)C(C(=O)NCc2ccccc2)=C(C)N1`, the growth inhibition was 6% (inactive).
In the case of `O=[N+]([O-])c1cc(S(=O)(=O)Nc2ccccc2)ccc1Nc1ccccc1`, the growth inhibition is reported as 92% (active).
With `COc1cc2ccnc(-c3c4ccccc4c(N)c4c(OC)c(OC)ccc34)c2cc1OC` the growth inhibition was 2% (inactive).
With `CCOC(=O)C(Br)C(Br)c1ccccc1Cl` (stereo not drawn) the growth inhibition was 99% (active).
For `CCOC(=O)C1=C(C)NC(C)=C(C(=O)OCCNC(=O)c2ccc(N=[N+]=[N-])cc2)C1c1ccccc1C(F)(F)F` (stereo not drawn), the growth inhibition was 12% (inactive).
With `Cc1cc(C)c(NC(=S)NC(=O)c2ccccc2)cc1C` the growth inhibition was 26% (inactive).
For `CNCCCNc1c2ccccc2nc2cccc([N+](=O)[O-])c12`, the growth inhibition was 94% (active).
For `COc1c(O)c(C=O)c(Br)c(C=O)c1O`, the growth inhibition was 30% (inactive).
In the case of `Cc1c(C)c(C)c(CSC(=N)N)c(C)c1C`, the growth inhibition is reported as 6% (inactive).
With `O=C(CSC(=S)N1CCCCC1)Nc1nc2c(s1)CCCC2` the growth inhibition was 17% (inactive).
For `CNC(=O)OCc1c(COC(=O)NC)c(-c2ccc(Cl)cc2)n2c1CCC2`, the growth inhibition was -17% (inactive).
With `CC(=O)OC1CC2C(C)(C)C(=O)C=C[C@]2(C)C2CCC3(C)C(=CCC3[C@H](CO)C[C@H](O)C(=O)C(C)(C)O)[C@]12C` (stereo partly drawn) the growth inhibition was 90% (active).
With `CCCCCCOC(=O)NCCOC(=O)Nc1ccccc1` the growth inhibition was 22% (inactive).
For `C[C](C)(C)[Ge]([O][Ge]([c]1ccccc1)[c]1ccccc1)([O][Ge]([c]1ccccc1)[c]1ccccc1)[C](C)(C)C`, the growth inhibition was 67% (inactive).
For `CCc1c(Cl)c(C)cc(O)c1Cl`, the growth inhibition was 49% (inactive).
With `Cc1nc(Nc2ccccc2[N+](=O)[O-])sc1C(=O)CC(=O)C(=O)Nc1c(C(C)C)cccc1C(C)C` the growth inhibition was -11% (inactive).
With `O=[N+]([O-])c1cccc2nc3ccccc3c(NCCCn3ccnc3[N+](=O)[O-])c12` the growth inhibition was 55% (inactive).
For `CCCCCCC(O)CNCc1ccnc2ccc(OC)cc12` (stereo not drawn), the growth inhibition was 38% (inactive).
With `Cc1c2cccc(Sc3ccccc3)c2c2c3c(cccc13)[S+](c1ccccc1)C2` (stereo not drawn) the growth inhibition was 95% (active).
For `C=C1CCC(O)C/C1=C/C=C1\CCCC2(C)C1CCC2C(C)CCCC(C)C` (stereo not drawn), the growth inhibition was -21% (inactive).
With `NC1=NNC2(C(N)=N1)c1ccccc1-c1ccccc12` the growth inhibition was 30% (inactive).
With `COc1cc2cc3c4cc(OC)c(OC)cc4cc[n+]3c(C)c2cc1OC` the growth inhibition was -34% (inactive).
For `COC(=O)NC1C(C)OC(OC2C/C=C(/C)C3C=CC4C(OC5CC(OC6CC(O)C(OC7CC(O)C(OC)C(C)O7)C(C)O6)C(O)C(C)O5)C(C)CC(C)C4C3(C)/C(O)=C3\C(=O)OC4(CC(C)C(CO)=CC4/C=C\2C)C3=O)CC1(C)[N+](=O)[O-]` (stereo not drawn), the growth inhibition was 8% (inactive).
With `O=C1CSC(c2cccc(Cl)c2)N1c1ccc(-c2ccc(-n3c(-c4ccccc4)nc4ccccc4c3=O)cc2)cc1` (stereo not drawn) the growth inhibition was 25% (inactive).
In the case of `CCOC(=O)C(C(=O)OCC)=P(c1ccccc1)(c1ccccc1)c1ccccc1`, the growth inhibition is reported as -6% (inactive).
For `COc1ccc(N=CN(C)C)c(C)c1`, the growth inhibition was 93% (active).
For `Cc1cc(S(=O)(=O)Nc2nnc3cnc4ccccc4n23)c(S)cc1Cl`, the growth inhibition was 26% (inactive).
In the case of `O=C(Oc1ccc2c(c1)CN(Cc1ccccc1)CO2)c1ccccc1`, the growth inhibition is reported as 10% (inactive).
In the case of `CN(C)[C@@H]1C(=O)C(C(N)=O)=C(O)[C@@]2(O)C(=O)C3=C(O)c4c(O)cccc4C[C@H]3C[C@@H]12`, the growth inhibition is reported as 97% (active).
For `O=[N+]([O-])c1ccc2c(c1)/C(=N/N=C1c3ccccc3Cc3ccccc31)c1cc([N+](=O)[O-])cc([N+](=O)[O-])c1-2`, the growth inhibition was 98% (active).
For `Cc1nc2c(Br)cc(Br)cc2c(=O)n1-c1ccccc1NC1OCC(O)C(O)C1O` (stereo not drawn), the growth inhibition was 39% (inactive).
For `Cc1cc(N(CCOS(C)(=O)=O)CCOS(C)(=O)=O)ccc1C=Nc1ccc(-c2nc(Cc3ccccc3)sc2C)cc1`, the growth inhibition was 90% (active).

Same assay, conditions: S. cerevisiae mgt1 mutant growth inhibition; at 100.0 µM; stronger effect = higher value
For `O=C1/C(=C/c2ccccc2)CCCC1CN1CCCCC1` (stereo not drawn), the growth inhibition was 96% (active).
For `C#CCN(Cc1ccc2nc(N)[nH]c(=O)c2c1)c1ccc(C(=O)NC(CCC(=O)O)C(=O)O)cc1` (stereo not drawn), the growth inhibition was 34% (inactive).
For `CCOC1(c2cccc([N+](=O)[O-])c2)c2ccccc2Oc2ccccc21`, the growth inhibition was 0% (inactive).
With `O=C(O)CNC(=S)Nc1ccccc1` the growth inhibition was 94% (active).
For `N/C(=N/N=C/c1cc(Br)cc(Br)c1O)NO`, the growth inhibition was 98% (active).
In the case of `C[Si](C)(C)/C=C/CCNC(C#N)c1ccccc1` (stereo not drawn), the growth inhibition is reported as 94% (active).
In the case of `CCCCCCCCCCCCCCCCOP(=O)(O)OCC(N)C(=O)O` (stereo not drawn), the growth inhibition is reported as 97% (active).
For `CC1=C(C(=O)NCc2ccccc2)C(c2ccccc2)C(C(=O)NCc2ccccc2)=C(C)N1`, the growth inhibition was 97% (active).
With `O=[N+]([O-])c1cc(S(=O)(=O)Nc2ccccc2)ccc1Nc1ccccc1` the growth inhibition was 82% (active).
In the case of `COc1cc2ccnc(-c3c4ccccc4c(N)c4c(OC)c(OC)ccc34)c2cc1OC`, the growth inhibition is reported as 50% (inactive).
In the case of `CCOC(=O)C(Br)C(Br)c1ccccc1Cl` (stereo not drawn), the growth inhibition is reported as 99% (active).
For `CCOC(=O)C1=C(C)NC(C)=C(C(=O)OCCNC(=O)c2ccc(N=[N+]=[N-])cc2)C1c1ccccc1C(F)(F)F` (stereo not drawn), the growth inhibition was 24% (inactive).
With `Cc1cc(C)c(NC(=S)NC(=O)c2ccccc2)cc1C` the growth inhibition was 37% (inactive).
For `CNCCCNc1c2ccccc2nc2cccc([N+](=O)[O-])c12`, the growth inhibition was 97% (active).
With `COc1c(O)c(C=O)c(Br)c(C=O)c1O` the growth inhibition was 82% (active).
For `Cc1c(C)c(C)c(CSC(=N)N)c(C)c1C`, the growth inhibition was 98% (active).
For `O=C(CSC(=S)N1CCCCC1)Nc1nc2c(s1)CCCC2`, the growth inhibition was 85% (active).
With `CNC(=O)OCc1c(COC(=O)NC)c(-c2ccc(Cl)cc2)n2c1CCC2` the growth inhibition was 98% (active).
With `CC(=O)OC1CC2C(C)(C)C(=O)C=C[C@]2(C)C2CCC3(C)C(=CCC3[C@H](CO)C[C@H](O)C(=O)C(C)(C)O)[C@]12C` (stereo partly drawn) the growth inhibition was 94% (active).
With `CCCCCCOC(=O)NCCOC(=O)Nc1ccccc1` the growth inhibition was 4% (inactive).
With `C[C](C)(C)[Ge]([O][Ge]([c]1ccccc1)[c]1ccccc1)([O][Ge]([c]1ccccc1)[c]1ccccc1)[C](C)(C)C` the growth inhibition was 62% (inactive).
With `CCc1c(Cl)c(C)cc(O)c1Cl` the growth inhibition was 95% (active).
For `Cc1nc(Nc2ccccc2[N+](=O)[O-])sc1C(=O)CC(=O)C(=O)Nc1c(C(C)C)cccc1C(C)C`, the growth inhibition was -1% (inactive).
In the case of `O=[N+]([O-])c1cccc2nc3ccccc3c(NCCCn3ccnc3[N+](=O)[O-])c12`, the growth inhibition is reported as 82% (active).
In the case of `CCCCCCC(O)CNCc1ccnc2ccc(OC)cc12` (stereo not drawn), the growth inhibition is reported as 51% (inactive).
In the case of `Cc1c2cccc(Sc3ccccc3)c2c2c3c(cccc13)[S+](c1ccccc1)C2` (stereo not drawn), the growth inhibition is reported as 90% (active).
With `C=C1CCC(O)C/C1=C/C=C1\CCCC2(C)C1CCC2C(C)CCCC(C)C` (stereo not drawn) the growth inhibition was 52% (inactive).
In the case of `NC1=NNC2(C(N)=N1)c1ccccc1-c1ccccc12`, the growth inhibition is reported as 98% (active).
For `COc1cc2cc3c4cc(OC)c(OC)cc4cc[n+]3c(C)c2cc1OC`, the growth inhibition was -31% (inactive).
In the case of `COC(=O)NC1C(C)OC(OC2C/C=C(/C)C3C=CC4C(OC5CC(OC6CC(O)C(OC7CC(O)C(OC)C(C)O7)C(C)O6)C(O)C(C)O5)C(C)CC(C)C4C3(C)/C(O)=C3\C(=O)OC4(CC(C)C(CO)=CC4/C=C\2C)C3=O)CC1(C)[N+](=O)[O-]` (stereo not drawn), the growth inhibition is reported as 7% (inactive).
For `O=C1CSC(c2cccc(Cl)c2)N1c1ccc(-c2ccc(-n3c(-c4ccccc4)nc4ccccc4c3=O)cc2)cc1` (stereo not drawn), the growth inhibition was 60% (inactive).
With `CCOC(=O)C(C(=O)OCC)=P(c1ccccc1)(c1ccccc1)c1ccccc1` the growth inhibition was 78% (active).
For `COc1ccc(N=CN(C)C)c(C)c1`, the growth inhibition was 95% (active).
In the case of `Cc1cc(S(=O)(=O)Nc2nnc3cnc4ccccc4n23)c(S)cc1Cl`, the growth inhibition is reported as 34% (inactive).
For `O=C(Oc1ccc2c(c1)CN(Cc1ccccc1)CO2)c1ccccc1`, the growth inhibition was 39% (inactive).
With `CN(C)[C@@H]1C(=O)C(C(N)=O)=C(O)[C@@]2(O)C(=O)C3=C(O)c4c(O)cccc4C[C@H]3C[C@@H]12` the growth inhibition was 99% (active).
With `O=[N+]([O-])c1ccc2c(c1)/C(=N/N=C1c3ccccc3Cc3ccccc31)c1cc([N+](=O)[O-])cc([N+](=O)[O-])c1-2` the growth inhibition was 93% (active).
With `Cc1nc2c(Br)cc(Br)cc2c(=O)n1-c1ccccc1NC1OCC(O)C(O)C1O` (stereo not drawn) the growth inhibition was 97% (active).
In the case of `Cc1cc(N(CCOS(C)(=O)=O)CCOS(C)(=O)=O)ccc1C=Nc1ccc(-c2nc(Cc3ccccc3)sc2C)cc1`, the growth inhibition is reported as 98% (active).
